Results reported in paper PMC7862700, “An all-to-all approach to the identification of sequence-specific readers for epigenetic DNA modifications on cytosine”.

Legend:
Test in all cases: DAPPL (digital affinity profiling via proximity ligation, sequencing); 10 mM Tris-HCl pH 7.5, 50 mM NaCl, 1 mM DTT, 4% glycerol, room temperature, 30 min; GST-TFs on glutathione beads, 16-mer random dsDNA library, 0.1% formaldehyde crosslink after washing; high values mean tight binding
Conditions in all cases: protein: recombinant; tags: N-terminal GST; dsDNA, one strand shown
FLI1 = target: T1, FLI1 (Homo sapiens, UniProt Q01543 1-452)
T1 sequence: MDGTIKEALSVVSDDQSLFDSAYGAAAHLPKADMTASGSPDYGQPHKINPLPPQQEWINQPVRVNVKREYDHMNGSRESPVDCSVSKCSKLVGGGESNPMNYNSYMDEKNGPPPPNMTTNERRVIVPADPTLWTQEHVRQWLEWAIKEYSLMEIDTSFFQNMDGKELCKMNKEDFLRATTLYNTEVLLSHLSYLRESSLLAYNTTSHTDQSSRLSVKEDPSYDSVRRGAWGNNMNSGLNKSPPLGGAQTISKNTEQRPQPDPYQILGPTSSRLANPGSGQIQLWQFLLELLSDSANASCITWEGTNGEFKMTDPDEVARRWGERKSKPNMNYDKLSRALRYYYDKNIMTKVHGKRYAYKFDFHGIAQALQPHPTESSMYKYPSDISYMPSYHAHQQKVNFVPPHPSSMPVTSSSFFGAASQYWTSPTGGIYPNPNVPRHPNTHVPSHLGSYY
In short: (§1)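 Each value of binding signal is a hexamer's read frequency for a factor divided by the same hexamer's frequency in the tag-only sample. Barcoded, bead-captured GST fusions of human transcription factors made in yeast were pooled with that sample and incubated with 200 nmole of a random double-stranded 16-mer DNA library in Tris/NaCl/DTT/glycerol buffer at room temperature for 30 min. Washing, 0.1% formaldehyde crosslinking, proximity ligation, PCR and Illumina NextSeq500 sequencing followed.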

ELK1 = target: T2, ELK1 (Homo sapiens, UniProt P19419 1-428)
T2 sequence: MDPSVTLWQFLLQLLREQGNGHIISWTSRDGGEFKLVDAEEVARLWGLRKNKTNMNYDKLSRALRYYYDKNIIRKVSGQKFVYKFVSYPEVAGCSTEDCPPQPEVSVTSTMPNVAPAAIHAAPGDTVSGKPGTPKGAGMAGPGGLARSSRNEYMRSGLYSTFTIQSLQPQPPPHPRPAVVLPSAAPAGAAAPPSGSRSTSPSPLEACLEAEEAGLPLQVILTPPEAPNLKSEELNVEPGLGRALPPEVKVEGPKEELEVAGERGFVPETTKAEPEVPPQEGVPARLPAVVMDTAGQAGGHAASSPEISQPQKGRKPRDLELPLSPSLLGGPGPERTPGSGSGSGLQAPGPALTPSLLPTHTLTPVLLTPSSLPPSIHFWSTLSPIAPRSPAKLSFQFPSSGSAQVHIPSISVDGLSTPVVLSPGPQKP
In short: as §1

GABPA = target: T3, GABPA (Homo sapiens, UniProt Q06546 1-454)
T3 sequence: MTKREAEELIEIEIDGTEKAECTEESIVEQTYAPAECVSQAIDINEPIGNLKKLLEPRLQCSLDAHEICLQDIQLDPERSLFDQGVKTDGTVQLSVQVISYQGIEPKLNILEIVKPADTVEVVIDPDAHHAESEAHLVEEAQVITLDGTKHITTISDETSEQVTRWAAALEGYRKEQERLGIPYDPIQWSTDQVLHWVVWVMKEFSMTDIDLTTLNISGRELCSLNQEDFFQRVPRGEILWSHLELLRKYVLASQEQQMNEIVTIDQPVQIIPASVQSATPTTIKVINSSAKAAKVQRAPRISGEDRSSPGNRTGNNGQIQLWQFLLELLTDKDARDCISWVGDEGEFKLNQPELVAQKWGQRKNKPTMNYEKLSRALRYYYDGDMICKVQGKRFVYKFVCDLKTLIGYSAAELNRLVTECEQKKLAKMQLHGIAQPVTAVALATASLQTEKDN
In short: as §1

ERG = target: T4, ERG (Homo sapiens, UniProt P11308 1-479)
T4 sequence: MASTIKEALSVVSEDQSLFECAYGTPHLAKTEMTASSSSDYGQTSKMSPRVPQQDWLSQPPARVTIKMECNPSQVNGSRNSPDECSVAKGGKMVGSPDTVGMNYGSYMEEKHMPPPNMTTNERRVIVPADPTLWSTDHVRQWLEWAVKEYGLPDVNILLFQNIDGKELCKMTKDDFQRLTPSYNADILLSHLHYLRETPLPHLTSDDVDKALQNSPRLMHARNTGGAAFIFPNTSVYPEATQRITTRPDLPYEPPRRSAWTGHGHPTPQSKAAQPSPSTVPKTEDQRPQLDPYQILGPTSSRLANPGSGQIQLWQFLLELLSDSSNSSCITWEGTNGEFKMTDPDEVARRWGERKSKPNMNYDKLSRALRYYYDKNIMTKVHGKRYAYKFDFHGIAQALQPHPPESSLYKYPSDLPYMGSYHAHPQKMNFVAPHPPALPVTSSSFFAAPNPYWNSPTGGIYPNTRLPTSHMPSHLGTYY
In short: as §1

ELF1 = ELF1 (Homo sapiens, UniProt P32519 1-619)
In short: as §1

EHF = target: T5, EHF (Homo sapiens, UniProt Q9NZC4 1-300)
T5 sequence: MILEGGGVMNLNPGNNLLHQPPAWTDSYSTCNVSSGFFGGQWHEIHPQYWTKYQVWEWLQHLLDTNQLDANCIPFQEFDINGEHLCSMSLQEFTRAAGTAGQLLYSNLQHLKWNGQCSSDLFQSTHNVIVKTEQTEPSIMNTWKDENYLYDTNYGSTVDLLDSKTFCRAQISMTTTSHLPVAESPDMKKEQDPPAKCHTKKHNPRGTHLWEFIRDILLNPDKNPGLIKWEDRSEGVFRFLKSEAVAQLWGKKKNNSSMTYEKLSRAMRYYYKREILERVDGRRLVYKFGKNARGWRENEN
In short: as §1

SPI1 = SPI1 (Homo sapiens, UniProt P17947 1-270)
In short: as §1

SPIB = SPIB (Homo sapiens, UniProt Q01892 1-262)
In short: as §1

ELK3 = target: T6, ELK3 (Homo sapiens, UniProt P41970 1-407)
T6 sequence: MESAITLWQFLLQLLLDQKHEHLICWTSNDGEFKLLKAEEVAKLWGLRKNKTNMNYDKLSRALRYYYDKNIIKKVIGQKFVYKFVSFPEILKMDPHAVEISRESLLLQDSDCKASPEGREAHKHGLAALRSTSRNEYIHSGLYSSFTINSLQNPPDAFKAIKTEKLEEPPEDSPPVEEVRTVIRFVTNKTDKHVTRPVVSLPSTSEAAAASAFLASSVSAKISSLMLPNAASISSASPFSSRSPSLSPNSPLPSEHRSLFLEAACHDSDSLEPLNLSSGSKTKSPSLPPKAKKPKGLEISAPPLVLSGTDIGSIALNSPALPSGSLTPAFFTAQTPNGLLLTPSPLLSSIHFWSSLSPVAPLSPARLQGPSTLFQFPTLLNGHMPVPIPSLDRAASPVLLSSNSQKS
In short: as §1

ELF1, sequence (P32519 whole entry): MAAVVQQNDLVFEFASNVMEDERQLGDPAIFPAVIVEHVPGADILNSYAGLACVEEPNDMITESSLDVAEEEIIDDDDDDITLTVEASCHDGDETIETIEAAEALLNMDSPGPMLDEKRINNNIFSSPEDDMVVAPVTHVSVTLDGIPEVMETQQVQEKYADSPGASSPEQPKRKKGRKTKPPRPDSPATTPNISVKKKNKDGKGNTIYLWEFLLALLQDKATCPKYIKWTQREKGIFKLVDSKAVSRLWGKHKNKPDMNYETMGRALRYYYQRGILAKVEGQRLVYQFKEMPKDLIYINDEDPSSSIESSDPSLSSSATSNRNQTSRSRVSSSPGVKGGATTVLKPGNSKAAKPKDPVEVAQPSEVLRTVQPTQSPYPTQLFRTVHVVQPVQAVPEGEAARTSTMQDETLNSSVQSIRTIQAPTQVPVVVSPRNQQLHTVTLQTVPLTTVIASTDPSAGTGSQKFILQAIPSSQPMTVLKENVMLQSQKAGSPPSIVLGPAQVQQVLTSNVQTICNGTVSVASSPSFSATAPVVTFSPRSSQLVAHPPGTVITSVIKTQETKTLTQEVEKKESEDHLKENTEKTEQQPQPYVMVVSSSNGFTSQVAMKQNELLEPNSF
SPIB, sequence (Q01892 whole entry): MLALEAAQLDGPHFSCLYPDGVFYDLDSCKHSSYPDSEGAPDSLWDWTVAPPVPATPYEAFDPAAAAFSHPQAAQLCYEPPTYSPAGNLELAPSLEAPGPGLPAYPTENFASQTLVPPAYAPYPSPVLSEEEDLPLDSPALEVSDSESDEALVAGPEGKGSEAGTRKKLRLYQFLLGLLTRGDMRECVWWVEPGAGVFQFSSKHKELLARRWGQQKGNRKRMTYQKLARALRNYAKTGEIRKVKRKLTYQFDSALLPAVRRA

Sequence	binding signal (FLI1)	binding signal (ELK1)	binding signal (GABPA)	binding signal (ERG)	binding signal (ELF1)	binding signal (EHF)	binding signal (SPI1)	binding signal (SPIB)	binding signal (ELK3)
GCGGAA	1.37 fold enrichment (6-mer frequency, TF over GST control)	1.33 fold enrichment (6-mer frequency, TF over GST control)	1.29 fold enrichment (6-mer frequency, TF over GST control)	1.46 fold enrichment (6-mer frequency, TF over GST control)	1.28 fold enrichment (6-mer frequency, TF over GST control)	1.52 fold enrichment (6-mer frequency, TF over GST control)	2.18 fold enrichment (6-mer frequency, TF over GST control)	1.49 fold enrichment (6-mer frequency, TF over GST control)	1.37 fold enrichment (6-mer frequency, TF over GST control)
GAATTC	1.41 fold enrichment (6-mer frequency, TF over GST control)	1.29 fold enrichment (6-mer frequency, TF over GST control)	1.31 fold enrichment (6-mer frequency, TF over GST control)	1.36 fold enrichment (6-mer frequency, TF over GST control)	1.31 fold enrichment (6-mer frequency, TF over GST control)	1.43 fold enrichment (6-mer frequency, TF over GST control)	1.43 fold enrichment (6-mer frequency, TF over GST control)	1.38 fold enrichment (6-mer frequency, TF over GST control)	1.38 fold enrichment (6-mer frequency, TF over GST control)
TGGGTT	1.17 fold enrichment (6-mer frequency, TF over GST control)	1.11 fold enrichment (6-mer frequency, TF over GST control)	1.18 fold enrichment (6-mer frequency, TF over GST control)	1.1 fold enrichment (6-mer frequency, TF over GST control)	1.1 fold enrichment (6-mer frequency, TF over GST control)	1.18 fold enrichment (6-mer frequency, TF over GST control)	1.01 fold enrichment (6-mer frequency, TF over GST control)	1.02 fold enrichment (6-mer frequency, TF over GST control)	1.01 fold enrichment (6-mer frequency, TF over GST control)
TTGGGC	1.03 fold enrichment (6-mer frequency, TF over GST control)	1.07 fold enrichment (6-mer frequency, TF over GST control)	1.01 fold enrichment (6-mer frequency, TF over GST control)	1.07 fold enrichment (6-mer frequency, TF over GST control)	1.03 fold enrichment (6-mer frequency, TF over GST control)	1.1 fold enrichment (6-mer frequency, TF over GST control)	1.2 fold enrichment (6-mer frequency, TF over GST control)	1.1 fold enrichment (6-mer frequency, TF over GST control)	1.21 fold enrichment (6-mer frequency, TF over GST control)
AAGAAC	1.13 fold enrichment (6-mer frequency, TF over GST control)	1.18 fold enrichment (6-mer frequency, TF over GST control)	1.15 fold enrichment (6-mer frequency, TF over GST control)	1.22 fold enrichment (6-mer frequency, TF over GST control)	1.17 fold enrichment (6-mer frequency, TF over GST control)	1.24 fold enrichment (6-mer frequency, TF over GST control)	1.14 fold enrichment (6-mer frequency, TF over GST control)	1.05 fold enrichment (6-mer frequency, TF over GST control)	1.24 fold enrichment (6-mer frequency, TF over GST control)
GCAAAT	1.05 fold enrichment (6-mer frequency, TF over GST control)	1.04 fold enrichment (6-mer frequency, TF over GST control)	1.04 fold enrichment (6-mer frequency, TF over GST control)	1.18 fold enrichment (6-mer frequency, TF over GST control)	1.11 fold enrichment (6-mer frequency, TF over GST control)	1.03 fold enrichment (6-mer frequency, TF over GST control)	1.02 fold enrichment (6-mer frequency, TF over GST control)	1.14 fold enrichment (6-mer frequency, TF over GST control)	1.01 fold enrichment (6-mer frequency, TF over GST control)
AAAGAT	1.18 fold enrichment (6-mer frequency, TF over GST control)	1.21 fold enrichment (6-mer frequency, TF over GST control)	1.21 fold enrichment (6-mer frequency, TF over GST control)	1.21 fold enrichment (6-mer frequency, TF over GST control)	1.26 fold enrichment (6-mer frequency, TF over GST control)	1.18 fold enrichment (6-mer frequency, TF over GST control)	1.23 fold enrichment (6-mer frequency, TF over GST control)	1.3 fold enrichment (6-mer frequency, TF over GST control)	1.13 fold enrichment (6-mer frequency, TF over GST control)
CCATCT	1.3 fold enrichment (6-mer frequency, TF over GST control)	1.44 fold enrichment (6-mer frequency, TF over GST control)	1.32 fold enrichment (6-mer frequency, TF over GST control)	1.26 fold enrichment (6-mer frequency, TF over GST control)	1.38 fold enrichment (6-mer frequency, TF over GST control)	1.33 fold enrichment (6-mer frequency, TF over GST control)	1.21 fold enrichment (6-mer frequency, TF over GST control)	1.28 fold enrichment (6-mer frequency, TF over GST control)	1.28 fold enrichment (6-mer frequency, TF over GST control)
